For 26 compounds, inhibition results are on record in PubChem BioAssay AID1362 (SRMLSC, 2008).

The assay in a line: growth inhibition of WT strain, primary screen, mitochondrial fusion inhibitor project, WT and mutant strains, chemical genetic (AID 1362). The note with it: mitochondrial fusion phenotypic screen, at 10 µM.
The mark [1] stands for this setting: WT strain, growth inhibition, stronger effect = higher value.

Molecules are shown by their SMILES. The campaign covered roughly 190,000 compounds. About 4,000 (2.1%) were called active. Rule as the data show it: active = inhibition above about 58%; inactive = the rest, inconclusive results apart; tested in S. cerevisiae. Many of the other results were omitted from the sample, so actives are more common in it than they were.

One may read the inhibition as the relative decrease from the control value, in per cent.

Take `COc1ccccc1NC(=S)N1CCC(NC(=O)C23CC4CC(CC(C4)C2)C3)CC1`: the inhibition is -5.17% (inactive) under setting [1] and 19% (mutant strain inhibition).
On the same counts, the results for `O=C(O)c1ccc(NC(=O)c2cccs2)cc1` are -8.36% (inactive) and 1.63%.
On the same counts, the results for `O=C(NCCCN1CCOCC1)c1ccccc1NS(=O)(=O)c1ccc(F)cc1` are -8.48% (inactive) and 6.56%.
The corresponding values for `Cc1cc(C#N)c(SCC(N)=O)nc1-c1ccc(F)cc1` are -8.84% (inactive) and 0.95%.
With `O=C1NC(Nc2nc3ccccc3s2)(C(F)(F)F)C(=O)N1C1CCCCC1` (configuration not stated), the inhibition by setting is: under setting [1], 68.5% (active); (mutant strain inhibition) 15.8%.
On the same counts, the results for `CCC(=O)NC(=S)Nc1ccc(NC(=O)c2ccco2)c(Cl)c1` are 8.3% (inactive) and -0.75%.
Take `CCCCCCCCc1c(O)nc(-n2[nH]c(C)c(CCO)c2=O)[nH]c1=O`: the inhibition under setting [1] was -1.35% (inactive) and the inhibition (mutant strain inhibition) was -2.06%.
On the same counts, the results for `O=C(CC1C(=O)NCCN1Cc1ccc(-c2ccccc2)cc1)NCC1CCOCC1` (configuration not stated) are -14.8% (inactive) and -10.2%.
For the compound `COc1cccc(NC(=S)N(Cc2ccc(C)cc2)Cc2ccccn2)c1`, the inhibition under setting [1] is 4.22% (inactive) and the inhibition (mutant strain inhibition) was 20.6%.
On the same counts, the results for `COc1ccc2occ(C(=O)c3ccc(N=C(C)N(C)C)cc3)c2c1` are 6.86% (inactive) and 8.79%.
On the same counts, the results for `O=C(Nc1ncccn1)c1cccs1` are 71.2% (active) and 28.9%.
The corresponding values for `Cc1cc(C(C)(C)C)cc(S(=O)(=O)Nc2ccc(C(=O)O)cc2)c1C` are -13% (inactive) and 10.3%.
Take `C=CCN(CC=C)C(=O)COC(=O)c1n[nH]c2ccccc12`: the inhibition under setting [1] was 3.05% (inactive) and the inhibition (mutant strain inhibition) was 3.34%.
The corresponding values for `NC(=O)COC(=O)c1cc(S(=O)(=O)N2CCN(c3ccccc3)CC2)ccc1Cl` are -11% (inactive) and 6.11%.
The corresponding values for `Fc1cccc(Cl)c1CSc1ccc(-c2ccco2)nn1` are 75.3% (active) and 67.7%.
On the same counts, the results for `O=C(OCC(=O)N1CCOCC1)c1ccc(N2CCOCC2)c([N+](=O)[O-])c1` are -7.83% (inactive) and -1.16%.
With `Clc1ccc(Nc2nc(-c3cccs3)cs2)nc1`, the inhibition is 78.8% (active) under setting [1] and 68.5% (mutant strain inhibition).
Regarding `Oc1ccc(N2CCN(C(=S)NCc3ccccc3)CC2)cc1`, the inhibition runs as follows: under setting [1], -2.43% (inactive); (mutant strain inhibition) 0.26%.
The corresponding values for `Cc1ccc(NC(=S)NCc2ccccc2Cl)c(C)c1` are 41% (inactive) and -1.48%.
Regarding `O=C(c1ccc(C(F)(F)F)cc1)C1CCCN(C(=O)c2csnn2)C1` (configuration not stated), the inhibition under setting [1] is 7.52% (inactive) and the inhibition (mutant strain inhibition) came to 10.7%.
As for `Cc1c(CN2CCC(CO)(CCOc3ccccc3)CC2)[nH]c2ccc(Cl)cc12`, the inhibition under setting [1] was 94.7% (active) and the inhibition (mutant strain inhibition) was 93.1%.
As to `O=C(c1ccc(Cl)c([N+](=O)[O-])c1)N1CCN(c2ccccc2)CC1`, the inhibition was 65.8% (inactive) under setting [1] and 70.4% (mutant strain inhibition).
Turning to `COc1cccc(C2c3[nH]c4ccccc4c3CCN2Cc2cccc(C)n2)c1` (configuration not stated), the inhibition is 40.2% (inactive) under setting [1] and 33.8% (mutant strain inhibition).
The corresponding values for `CCc1cc(-c2n[nH]c(=S)n2CC(C)C)cs1` are 66.2% (active) and -0.18%.
`Cc1onc(-c2ccccc2)c1C(=O)NNC(=S)NC(=O)c1ccc(F)cc1`: the inhibition is 14.1% (inactive) under setting [1] and -24.2% (mutant strain inhibition).
Regarding `COc1ccc(Cc2n[nH]c(=S)n2NC(=O)Nc2ccc(C)cc2)cc1`, the inhibition reads like this: under setting [1], -24.4% (inactive); (mutant strain inhibition) 1.23%.
